# Experimental data as given in the supplement of paper PMC3334620.
# Over roughly 33,000 sequences, “E-score (-0.5 to 0.5)” has its median near -0.013; the highest 2% begin near 0.3. The sample as a whole holds a higher share of the highest values than the screen did.
# Molecular target: T1, Msn1 (UniProt P22148)
# T1 sequence: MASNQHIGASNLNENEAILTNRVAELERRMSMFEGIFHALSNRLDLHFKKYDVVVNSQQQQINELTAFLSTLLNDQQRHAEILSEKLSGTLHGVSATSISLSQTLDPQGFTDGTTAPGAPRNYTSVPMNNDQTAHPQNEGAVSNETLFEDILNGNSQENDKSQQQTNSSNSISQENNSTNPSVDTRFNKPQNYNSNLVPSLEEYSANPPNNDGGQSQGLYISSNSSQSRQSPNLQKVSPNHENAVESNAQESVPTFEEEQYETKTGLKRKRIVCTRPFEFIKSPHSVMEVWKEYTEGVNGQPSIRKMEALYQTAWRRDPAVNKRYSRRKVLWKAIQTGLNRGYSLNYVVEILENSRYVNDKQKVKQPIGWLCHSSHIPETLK
# Assay: PBM E-score (8-mer binding enrichment) (E-score (-0.5 to 0.5)); higher = stronger / more preferred TF binding
# Details: protein concentration: 200 nM; construct: GST-full length
# Procedure: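 Universal 'all 10-mer' protein binding microarrays (Agilent AMADID 015681) probed with GST-tagged S. cerevisiae TFs (full-length or DBD) made by in vitro transcription/translation (PURExpress), about 100-200 nM. Bound TF was detected with fluorescent anti-GST. Each ungapped 8-mer (which stands for itself and its reverse complement) is scored by the PBM enrichment score (E-score), a modified Wilcoxon-Mann-Whitney statistic from -0.5 to +0.5, computed with the Universal PBM Analysis Suite. Scale: above 0.35 generally sequence-specific binding.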
row,Sequence,PBM E-score
1,GAAGTAGC,-0.206
2,GCGTGTCA,0.136
3,CAAATCAA,0.126
4,AACAAACA,0.133
5,ACAATACG,0.0932
6,AATATTAG,0.131
7,GGCACTAC,-0.284
8,CAATGTAC,0.195
9,CTTAGCAC,-0.0653
10,AAGTGATA,-0.052
11,GCAGAGCC,-0.149
12,ACACAATA,0.15
13,CTGTCTCA,0.087
14,GATGTCAC,0.26
15,GGTGCTAC,-0.204
16,GCTGCGTA,-0.124
17,CTTATGAC,0.233
18,AACAAACC,0.155
19,CACAAAAC,0.0522
20,TAACAAAA,0.228
21,AGTCTTAA,0.11
22,GGCTGGAC,-0.135
23,TAAGTACA,0.287
24,CCAGGTGC,-0.205
25,GTGTCGTA,0.228
26,CGGGCAGC,-0.122

row,Sequence,PBM E-score
1,TTGACAAA,0.266
2,TGCAGGAA,0.0458
3,CCGGCTAG,-0.141
4,GATTTGGC,-0.221
5,AGCACACG,-0.0792
6,ATAAGTCC,0.422
7,ACATTCAA,0.134
8,ATGGGTAA,0.0578
9,AATACTCT,0.0619
10,CCTTTGTC,0.367
11,GAAATGAC,0.216
12,TCAGACAA,0.367
13,CCCTTCAA,-0.185
14,AGAGACAT,0.43
15,ATGTCTCA,0.446
16,CGACAAAG,0.294
17,CAGAATAA,0.0293
18,AAGGACGG,-0.145
19,CGGCCCAG,-0.186
20,GGAGGGCC,-0.273
21,CTTCCAGA,-0.0473
22,TATATAAA,0.253
23,GAGGACAC,0.398
24,ATGTCTGC,0.286
25,ATTTCCAC,0.106
26,GCACATGA,-0.0829

row,Sequence,PBM E-score
1,TTCCGAAA,0.0799
2,GTAGGATA,-0.0803
3,CGATACCG,-0.0866
4,ATTTGTTA,0.087
5,ACAGGACA,0.421
6,ACGTCGCG,0.138
7,AATAGCTG,-0.128
8,CTGTGTAC,0.197
9,ACATATGA,0.311
10,TACGTCCA,0.179
11,GTAATATA,0.191
12,CTACAATA,0.0926
13,GATCAGAC,-0.195
14,GAGAGTTA,-0.0018
15,ACTTTGTG,0.0353
16,GGAACAAC,0.0504
17,GGGAAAAA,0.185
18,AGACATCG,0.226
19,GTGCCTGA,-0.25
20,GTCCTACA,0.385
21,TCGACGAA,0.118
22,GCAAGACA,0.157
23,AAAATCTG,0.182
24,ATCGTTTA,0.141
25,CCGCCAGG,-0.117
26,GGGAGCGA,-0.219

row,Sequence,PBM E-score
1,AATCTACA,0.058
2,ACTTGTCA,0.369
3,CCACAAAA,0.0569
4,AACGACAA,0.262
5,ATATGGAG,0.12
6,ACAGACAT,0.399
7,CGATATCG,0.0659
8,GGGACACC,0.185
9,TCGGGAGA,0.014
10,GTGGGAGA,-0.317
11,CAAATGTA,0.276
12,CCGACCCC,-0.354
13,CACATGCC,0.0209
14,CTAACTTA,0.227
15,AATACCCA,-0.0704
16,AGTAGGGG,-0.202
17,CGGACGAC,-0.0607
18,CCCTAGTA,-0.0771
19,ATTCCGGG,0.14
20,GACAAGCA,0.278
21,AAATGTGT,0.292
22,AAAGTCCA,0.378
23,CTTGGCCA,-0.0402
24,ACAATGTA,0.156
25,CGCGGACA,0.329
26,AAATGGAC,0.338

row,Sequence,PBM E-score
1,CCACACGA,0.00165
2,CCTGCCAA,-0.125
3,AGCTCTTA,-0.0201
4,ATACAAAT,0.335
5,TCGTACAA,0.294
6,CCTGTCTA,0.143
7,ATCGCCTC,-0.0571
8,CCAAATCG,-0.101
9,ATATGTGG,0.0596
10,AGACAGAC,0.279
11,ACGACAAA,0.435
12,ATGCGACG,-0.249
13,AAAAGTCT,0.269
14,AGAGCTCT,-0.265
15,ATAGTCTA,-0.0808
16,ATGTACCA,0.316
17,ACATTTAG,0.279
18,GGCGACAA,0.069
19,GTACAATA,0.332
20,CAGATGTA,-0.0817
21,ATGAGACC,-0.0403
22,GACCGTGA,-0.0454
23,AATTAGTA,0.211
24,CTGGTCCC,-0.218
25,CAGCACAG,0.00522
26,GGACAGAA,0.332

row,Sequence,PBM E-score
1,TCGGACCA,0.12
2,CAGGGACG,0.165
3,ACATATTG,0.321
4,AATGGACG,0.185
5,CACCCGTG,-0.213
6,AGTCCCAA,0.17
7,CTAGGACA,0.489
8,ATGTCACG,0.31
9,AGGTACAC,0.139
10,CGAGTGAC,0.0781
11,GTTTGTCA,0.299
12,AAATACCA,-0.0306
13,CAAGGACG,0.148
14,AGAGGAGG,-0.382
15,GCATGGGC,-0.183
16,GAATGTGC,-0.148
17,TGGTACAA,0.386
18,AGAAATGG,-0.076
19,GCAAATAC,0.0266
20,GACATAAC,0.396
21,ATTAGGAC,0.37
22,TAATGAAA,0.226
23,AAAAATGC,0.0785
24,CCTAACGC,-0.129
25,AGGGGACA,0.386
26,TGGGGACA,0.433

row,Sequence,PBM E-score
1,GGAGGACA,0.4
2,AAATATAA,0.272
3,CGTTTGTC,0.44
4,TATTAATA,-0.134
5,CCCCATAG,-0.15
6,GAGGGACA,0.447
7,CCGCTTCC,-0.183
8,ACCACAGA,0.0742
9,ATTGTCGC,0.344
10,TAGGGGCA,-0.254
11,GTCGGACA,0.427
12,GCCCATGA,-0.081
13,TAGACAAA,0.446
14,AAATGTCT,0.486
15,ATCGACCC,-0.11
16,ACTGTTAC,-0.0545
17,AAAAGACA,0.342
18,GTCGGGTA,0.0767
19,AAGGACAG,0.296
20,AGGACTAC,-0.122
21,CCGACAAC,0.167
